Compounds with a hit are over-represented: about 5.8% of the library has one in this group of screens.
KB-V1 cytotox: qHTS assay for MDR1-selective chemotherapeutics: Primary screen using the drug-selected MDR subline cells KB-V1; KB-V1 MDR cells viability, CellTiter-Glo, 72 h; Potency, µM (doses to about 46.1 µM), most hits filed as cytotoxic; 400,000 compounds, 3.4% hits; AID 1347076, 2019; further: on the % scale 0 is the no-effect control and ±100 the full control effect; nearly all actives have a fitted effect of over 60% in size
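Drug-selected KB-V1 cells, grown in DMEM lacking phenol red with 10% FBS, receive compound titrations; after three days at 37 degrees C, surviving cell ATP is quantified by CellTiter-Glo luminescence and responses normalized and curve-fitted.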
SW480 rerep: A quantitative high throughput screen for small molecules that induce DNA re-replication in SW480 colon adenocarcinoma cells; SW480 DNA re-replication, Hoechst DNA content imaging, 48 h; Potency, µM (titrated, usually from 46.1 µM), without a hit: at the top dose re-replication activation, most hits filed as activators; 340,000 compounds, 1.8% hits; further: % of control where 0% means no effect; nearly all actives have a fitted effect of over 55% in size
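Quantitative HTS format with DMSO vehicle controls; 48 hr drug incubation at 37 C, then 40 min Hoechst staining and scanning imager measurement at 405 nm excitation.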
MCF10A rerep: A quantitative high throughput screen for small molecules that induce DNA re-replication in MCF 10a normal breast cells; MCF 10A DNA re-replication, Hoechst nuclear intensity, 48 h; Potency, µM (doses to about 46.1 µM), without a hit: top-dose activity, positive = re-replication, usual class: activators; 350,000 compounds, 2.9% hits; AID 624296, 2012; further: % of control where 0% means no effect; nearly all actives have a fitted effect of over 50% in size
ALOX12 inh: Primary qHTS assay for inhibitors of human arachidonate 12S-lipoxygenase (ALOX12): Round 2 | Polyunsaturated fatty acid lipoxygenase ALOX12 (Homo sapiens), P18054 | purified 12hLO, xylenol orange hydroperoxide absorbance | Potency, µM (doses to about 108 µM), inactives show at the top dose activity change, negative = inhibition, most hits filed as inhibitors | 580,000 compounds, 1.1% hits | AID 1671190, 2021; further: on the % scale 0 is the no-effect control and ±100 the full control effect
Target sequence (P18054 whole entry, looked up): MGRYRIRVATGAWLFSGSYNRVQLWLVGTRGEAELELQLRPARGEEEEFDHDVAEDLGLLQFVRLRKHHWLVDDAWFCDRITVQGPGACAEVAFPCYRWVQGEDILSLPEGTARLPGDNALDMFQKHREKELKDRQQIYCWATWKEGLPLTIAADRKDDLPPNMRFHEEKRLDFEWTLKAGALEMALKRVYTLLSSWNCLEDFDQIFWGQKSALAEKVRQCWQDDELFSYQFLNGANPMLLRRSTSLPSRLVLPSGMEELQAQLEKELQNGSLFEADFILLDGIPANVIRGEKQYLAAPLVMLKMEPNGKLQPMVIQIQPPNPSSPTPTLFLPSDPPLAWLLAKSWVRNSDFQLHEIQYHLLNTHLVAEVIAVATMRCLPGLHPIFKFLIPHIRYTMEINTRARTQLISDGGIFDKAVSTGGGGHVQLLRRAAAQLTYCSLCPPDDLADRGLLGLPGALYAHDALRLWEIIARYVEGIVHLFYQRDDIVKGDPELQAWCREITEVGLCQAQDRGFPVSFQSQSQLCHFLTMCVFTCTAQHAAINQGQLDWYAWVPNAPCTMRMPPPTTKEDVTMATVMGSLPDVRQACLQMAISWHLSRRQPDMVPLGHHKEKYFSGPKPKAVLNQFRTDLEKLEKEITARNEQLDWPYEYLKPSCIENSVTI
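Purified human 12hLO (150 nM final) in 25 mM Hepes, 0.01% Triton X-100, pH 7.0 was preincubated 15 min at room temperature with compound. Then 40 uM arachidonic acid was added, 30 min. Hydroperoxide was read by Fe-XO absorbance ratio 573/405 nm.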
KB-3-1 tox: qHTS assay for MDR1-selective chemotherapeutics: Primary screen using the parental adenocarcinoma cell KB-3-1; KB-3-1 viability, CellTiter-Glo ATP luminescence, 72 h; Potency, µM (titrated, usually from 46.1 µM), usual class: cytotoxic; 400,000 compounds, 1.4% hits; further: on the % scale 0 is the no-effect control and ±100 the full control effect; nearly all actives have a fitted effect of over 60% in size
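Parental KB-3-1 adenocarcinoma cells in phenol-red-free DMEM with 10% FBS were pin-treated with compounds at several concentrations, incubated 72 h at 37 °C, and viability read by CellTiter-Glo luminescence; concentration-effect curves were fitted after normalization.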
PINK1 expr mod: A Quantitative High throughput Screen to Identify Chemical Modulators of PINK1 Expression; 410,000 compounds, 0.2% hits; Potency, µM (doses to about 76.6 µM), inactives show at the top dose activation (PINK1 increase), actives largely listed as activators; AID 624263, 2012; PINK1 immunofluorescence, high-content cytometry, 24 h; active means well fitted activation curve with a large enough effect; inconclusive means small, poorly fitted or top-dose-only effect; cell line not stated here; further: % of control where 0% means no effect; nearly all actives have a fitted effect of over 65% in size
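Stable cell line treated 24 h with compounds at 5 concentrations (CCCP controls), then fixed and immunostained for PINK1 plus nuclear and cell stains; PINK1 immunofluorescence quantified by laser-scanning microplate cytometry.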
* = called active by the depositor; i = inactive; ? = inconclusive; . = no result shown; [ ] = another dose, or the depositor's remark. Unless noted, the call rests on the fitted dose curve; in most records, active means well fitted curve in the direction sought with a large enough effect; inconclusive means small, poorly fitted or top-dose-only effect, or another doubt; inactive means no such curve, though single readings can be large; an effect the other way counts as inactive or inconclusive. Potency means the concentration at half of the fitted maximal effect.

SMILES | KB-V1 cytotox | SW480 rerep | MCF10A rerep | ALOX12 inh | KB-3-1 tox | PINK1 expr mod
NCCOc1ccc(C23CC4CC(CC(C4)C2)C3)cc1 | ? | -12% | 4.1µM* | ? | ? | -2%
CC(C)N=C(NS(=O)(=O)c1ccccc1)C(Cl)(Cl)Cl | 23µM* | 5.8µM* | 5.8µM* | -6% | 5.8µM* | 0%
O=C1C=CC(=O)N1c1cccc(-c2ccccc2)c1 | i | ? | 21µM* | ? | i | 5%
NCC(=O)N1CCCC2(Cc3ccccc3CN2C(=O)Cc2cccc(Cl)c2)C1 (stereo unspecified) | . | . | . | 3%[6.33 µM] | . | .
Cc1nnc([C@@H]2CC(F)(F)CN2C(=O)COc2ccccc2)o1 | . | . | . | 5% | . | .
COCCNC(=O)/C(C#N)=C/c1ccc(O)cc1 | i | -5% | -1% | 3% | i | 1%
O=C(O)c1cc(-c2ccco2)nc2cc3ccccc3cc12 | ? | -6% | ? | 20µM* | i | 0%
CCCCc1cc(=O)oc2cc(C)cc(OCC(=O)N3C[C@H]4C[C@@H](C3)c3cccc(=O)n3C4)c12 | i | 1.8µM* | ? | -4% | ? | -1%
COc1cc(-c2nc3ccccn3c2NCc2ccccc2)ccc1SC1CCCCC1 | ? | 29% | 26µM* | . | ? | ?
O=C(N/N=C/c1ccc(OCCCOc2ccccc2Cl)cc1)c1ccccc1 | . | . | . | -8% | . | .
COc1ccc2c(c1)-c1c(ssc1=S)C(C)(C)N2 | ? | -4% | 12µM* | ? | i | .
CCCCCOc1ccc(C(=O)NCC2(c3ccccc3)CCOCC2)cc1 | 23µM* | 3% | 22% | -19% | i | -3%[38.3 µM]
CCSc1nc2c(c(=O)[nH]c(=O)n2C)n1Cc1ccccc1Cl | . | . | . | 32µM* | . | .
Cc1ccc(CNS(=O)(=O)c2ccc(N3CCCCS3(=O)=O)cc2)cc1 | i | . | . | -13% | ? | 0%
O=C1CC(c2ccccc2)N(C(=O)CNC(=O)C2(c3ccccc3)CC2)CCCCCCN1 (stereo unspecified) | . | . | . | 31% | . | .
COc1ccc(/C=N/n2c(SC)nnc2-c2ccccc2)cc1C | 18µM* | 7.3µM* | 18µM* | -53% | ? | 2%
Cc1ccc(S(=O)(=O)N(C)c2ccc(OCC(=O)Nc3nc4ccccc4s3)cc2)cc1 | 2.9µM* | 7% | 8% | -28% | ? | 0%
CCc1nnc(NC(=O)c2ccc(S(=O)(=O)N3CCCC(C)C3)cc2)o1 (stereo unspecified) | ? | ? | 2% | 0% | ? | 0%
O=C(O)/C=C/c1c(Cl)cccc1Cl | . | . | . | -18% | . | .
O=C(Cc1cccs1)NC1CCCc2c1[nH]c1c(Cl)cccc21 (stereo unspecified) | . | . | . | 3% | . | .
COC(=O)c1cc2c(c3c4cc(OC)ccc4n(S(=O)(=O)c4ccc(C)cc4)c13)C(=O)N(Cc1ccccc1)C2 | . | . | . | -10% | . | .
Cc1noc(C)c1-c1cc(NCCN2CCOCC2)ncn1 | . | . | . | 40µM* | . | 1%
O=C(CN1C(=O)COc2ccc(S(=O)(=O)N3CCCCC3)cc21)NCCc1ccc(Cl)cc1 | . | . | . | -19% | . | 1%
Cn1c(=O)c2c(ncn2CC(=O)N(CCC#N)Cc2ccco2)n(C)c1=O | . | . | . | -9% | . | .
CCN1C(=O)/C(=C/c2nc3ccccc3c(=O)n2-c2ccccc2)c2ccccc21 | i | ? | ? | 10% | 23µM* | 3%
SMILES | KB-V1 cytotox | SW480 rerep | MCF10A rerep | ALOX12 inh | KB-3-1 tox | PINK1 expr mod
COc1ccccc1OCCn1cc(/C=C(\C#N)C(=O)NCc2cccs2)c2ccccc21 | 18µM* | -14% | -6% | 14% | i | 2%
CC(C)C(NC(=O)c1ccc(I)cc1)C(C)C | . | . | . | 4% | . | .
COc1cccc(CNCC(O)(c2ccc(Cl)cc2)c2ccc(Cl)cc2)c1 | 15µM* | ? | ? | -2% | ? | ?
Cc1ccn2c(=O)c(NC(=O)c3cccs3)c(C)nc2c1 | i | 23µM* | -1% | 6% | i | -2%
CCn1nc(NC(=O)c2ccncc2)c2cc3ccc(C)cc3nc21 | 9.2µM* | 7% | ? | -14% | i | 1%[38.3 µM]
C=CCNC(=S)Nc1cc(Cl)ccc1Cl | . | . | . | 19% | . | .
Cc1nc2ccccc2c2nc(NC(=O)Cc3ccccc3)nn12 | 18µM* | 3% | 22% | 7% | ? | 3%[38.3 µM]
COC(=O)/C(C#N)=N\O | . | . | . | 0% | . | .
COc1ccc(NC(=O)c2cc(-c3ccccn3)nc3c(C)cc(C)cc23)c(C)c1 | . | ? | 10µM* | 28% | . | 16%
CCCNC(=O)c1c(N)n(-c2ccc3c(c2)OCO3)c2nc3ccccc3nc12 | i | ? | 17% | 0% | ? | 6%
NC(CO)c1ccc(Oc2ccccc2)cc1 (stereo unspecified) | . | . | . | -57% | . | .
O=C1NCCCCCCN(C(=O)c2cccnc2)[C@H]2C[C@H](C(=O)N3CCc4ccccc4C3)C[C@@H]12 | . | . | . | 39% | . | .
CN1CCN(C(=S)Nc2cccc(Cl)c2)CC1 | 13µM* | 6% | 17% | 8% | i | -1%
Cc1[nH]n2c(=O)cc(-c3ccc(Cl)cc3)nc2c1-c1ccccc1 | i | . | . | 40µM* | ? | 9%
Cc1cccc(NC(=O)CN2C(=O)N/C(=C\c3ccc(-c4cccc(C(=O)O)c4)o3)C2=O)c1 | i | 18µM* | 16µM* | ? | i | 1%

Compound activity (PubChem)
